The values that follow come from PubChem BioAssay (EPA / NIEHS).

Experiment [1] concerns the target human Phosphodiesterase 10 (PDE10), PDE10A (gene 10846) (UniProt Q9Y233). In words: NVS_ENZ_hPDE10: NovaScreen (NVS) Enzymatic Assay for human Phosphodiesterase 10 (PDE10) (AID 2283195; active = hit-call score of the fitted dose curve at least 0.9, where 1 is the maximum). Summed up:
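Fluorescence/mobility-shift readout of PDE10A enzyme activity, taken 1 h post-dosing. Primary screen in duplicate at 25 uM; actives (e.g. ≥30% inhibition) retested as singleton concentration-response, top concentration 50 uM.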

Read-out in experiment [2]: Collagen I, COL1A1 (gene 1277)
Kind of experiment: BSK_MyoF_CollagenI: BioMAP Diversity Plus: MyoF Assay for Collagen I Biomarker Activity (AID 2284238). The following applies: primary human lung fibroblasts. Summed up:
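Multiplexed primary human lung fibroblast system; Collagen I measured by ELISA at 24 h post-dose. Increases are referenced to DMSO.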

Read-out in experiment [3]: Collagen III, COL3A1 (gene 1281)
Kind of experiment: BSK_MyoF_CollagenIII: BioMAP Diversity Plus: MyoF Assay for Collagen III Biomarker Activity (AID 2284239). The conditions noted are these: primary human lung fibroblasts. The procedure, abridged:
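Compounds are added to primary human lung fibroblasts and left for 24 hours. Collagen III is then quantified by ELISA. Analysis takes DMSO as baseline and fits increases in signal.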

Read-out in experiment [4]: Interleukin 17F (IL17F), IL17F (gene 112744)
In words: BSK_BT_xIL17F: BioMAP Diversity Plus: BT Assay for Interleukin 17F (IL17F) Biomarker Activity (AID 2284243). The following applies: primary human B cells with PBMC. The procedure, abridged:
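Measures secreted IL-17F from a human B cell plus PBMC co-culture at 24 h post-dose by Luminex xMAP, with DMSO defining baseline activity.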

Read-out in experiment [5]: Actin alpha 1 (ACTA1), ACTA1 (gene 58)
Kind of experiment: BSK_MyoF_ACTA1: BioMAP Diversity Plus: MyoF Assay for Actin alpha 1 (ACTA1) Biomarker Activity (AID 2284244). The conditions noted are these: primary human lung fibroblasts. The procedure, abridged:
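Lung fibroblasts, human primary, 24 h compound exposure → a-SMA ELISA. Positive-direction fit vs DMSO control.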

Read-out in experiment [6]: Interleukin 2 (IL2), IL2 (gene 3558)
Kind of experiment: BSK_BT_xIL2: BioMAP Diversity Plus: BT Assay for Interleukin 2 (IL2) Biomarker Activity (AID 2284245). The following applies: primary human B cells with PBMC. The procedure, abridged:
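B cell + PBMC co-culture (human primary), compound added, 24 h incubation; secreted IL-2 measured multiplexed on Luminex xMAP; gain-of-signal fit vs DMSO.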

Read-out in experiment [7]: Basic fibroblast growth factor (bFGF), FGF2 (gene 2247)
Kind of experiment: BSK_MyoF_bFGF: BioMAP Diversity Plus: MyoF Assay for Basic fibroblast growth factor (bFGF) Biomarker Activity (AID 2284246). The conditions noted are these: primary human lung fibroblasts. Summed up:
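ELISA-measured bFGF level serves as the read-out, taken 24 h after chemical dosing of human lung fibroblasts. Values represent signal gain over the DMSO negative control.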

Read-out in experiment [8]: Plasminogen activator inhibitor-1 (PAI1), SERPINE1 (gene 5054)
In words: BSK_MyoF_PAI1: BioMAP Diversity Plus: MyoF Assay for Plasminogen activator inhibitor-1 (PAI1) Biomarker Activity (AID 2284256).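 For outcome: PAI-1 protein level measured by ELISA in fibroblast cultures; PAI-1 read 24 h after compound addition.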 The conditions noted are these: primary human lung fibroblasts. Summed up: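 Activity reflects increased PAI-1, determined by ELISA and compared with DMSO, in human lung fibroblasts treated for 24 h.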

Read-out in experiment [9]: Interleukin-8 (IL8), CXCL8 (gene 3576)
In words: BSK_MyoF_IL8: BioMAP Diversity Plus: MyoF Assay for Interleukin-8 (IL8) Biomarker Activity (AID 2284261). The following applies: primary human lung fibroblasts. The procedure, abridged: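 In this multiplexed primary-cell system, fibroblasts from human lung are treated with chemicals, and IL-8 is detected by ELISA at 24 h, with DMSO serving as the negative reference.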

Read-out in a further experiment: Decorin, DCN (gene 1634)
In words: BSK_MyoF_Decorin: BioMAP Diversity Plus: MyoF Assay for Decorin Biomarker Activity (AID 2284265). The following applies: primary human lung fibroblasts. The procedure, abridged:
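Lung fibroblast cultures, 24 h chemical exposure. Decorin by ELISA, positive fitting direction, DMSO baseline.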

A short description of experiment [10]: BSK_MyoF_SRB: Viability Assessment in the BioMAP Diversity Plus: MyoF Assay (AID 2284267).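 Note: total protein by SRB absorbance in parallel cultures as cytotoxicity measure.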 The conditions noted are these: primary human lung fibroblasts. Summed up:
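Read-out is SRB absorbance at 560 nm, reflecting total protein in parallel lung fibroblast cultures harvested 24 h after compound addition. Cells were TCA-fixed (10%) and stained with 0.1% SRB; activity is referenced to DMSO.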

Read-out in experiment [11]: TIMP metallopeptidase inhibitor 1 (TIMP1), TIMP1 (gene 7076)
Kind of experiment: BSK_MyoF_TIMP1: BioMAP Diversity Plus: MyoF Assay for TIMP metallopeptidase inhibitor 1 (TIMP1) Biomarker Activity (AID 2284269). The conditions noted are these: primary human lung fibroblasts. The procedure, abridged:
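TIMP-1 levels were determined by ELISA in human lung fibroblasts treated for 24 h. DMSO served as negative control and baseline for upward curve fitting.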

The nature of experiment [12]: CCTE_Padilla_ZF_Score.General: CCTE's 144 Hour Post-fertilization zebrafish Assay Score for General Malformation, Padilla Lab (AID 2284411). Summed up:
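Wild-type zebrafish embryos were plated singly at 6-8 hpf in 10% Hanks' and exposed in sealed wells at 26C until rinsed on 5 dpf. At 6 dpf two blinded assessors scored mortality, hatching and malformations by stereomicroscopy; gain-of-signal versus DMSO.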

A short description of experiment [13]: CCTE_Deisenroth_AIME_384WELL_CTox_Active: Cytotoxicity Assessment (CTOX) in CCTE's 384-well Estrogen Receptor Transactivation Assay with AIME metabolic competence (metabolism positive), Deisenroth Lab (AID 2284037; active = hit-call score of the fitted dose curve at least 0.9, where 1 is the maximum;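 note: chemicals first conditioned 2 h by alginate-bound induced rat liver S9 before cells; activity means signal loss indicating cell death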). The procedure, abridged:
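VM7Luc4E2 breast cells received medium pre-incubated 2 h with chemical over alginate microspheres holding induced male Sprague Dawley rat liver S9; viability read 24 h later by protease-substrate fluorescence. Loss of signal, bidirectional fit, 0.002–200 uM.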

In the next experiment the test system is SERPINA7 (gene 6906). Kind of experiment: CCTE_GLTED_hTBG: CCTE's human Thyroxine-binding Globulin (TBG) Inhibition Assay, Great Lakes Toxicology and Ecology Division (GLTED) Lab (AID 2284343; active = hit-call score of the fitted dose curve at least 0.9, where 1 is the maximum;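 note: active chemicals lower fluorescence versus DMSO baseline by displacing probe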). The procedure, abridged: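 hTBG + test chem, 2 h; ANSA probe displacement; fluorescence readout ex380/em475; DMSO = neg ctrl/baseline; cell-free.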
Another experiment concerns TTR (gene 7276). In words: CCTE_GLTED_hTTR_0.125uM: CCTE's human Transthyretin (hTTR) Inhibition Assay, with 0.125uM TTR, Great Lakes Toxicology and Ecology Division (GLTED) Lab (AID 2284431).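 Note: hits lower the fluorescence signal relative to DMSO baseline.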 The procedure, abridged:
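Probe-displacement format: chemicals competing for the T4 site release ANSA from 0.125uM TTR during a 2 h incubation, measured by fluorescence at 380 excitation and 475 emission.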

Experiment [14] addresses Retinoic acid receptor alpha (Homo sapiens) (UniProt P10276). Kind of experiment: ATG_RARa_TRANS: Attagene TRANS-FACTORIAL HepG2 Assay for human Retinoic Acid Receptor alpha (RARa) (AID 2283005; active = hit-call score of the fitted dose curve at least 0.9, where 1 is the maximum). The procedure, abridged:
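HepG2 cells transiently transfected with multiple reporter units expressing chimeric RARα-GAL4 fusion, with GAL4-UAS-driven reporters. After 24 h compound exposure, reporter mRNA induction quantified by RT-PCR and capillary electrophoresis with fluorescent labeling; gain-of-signal fitted relative to DMSO control.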

Experiment [15] is described as follows: ATG_PPRE_CIS: Attagene CIS-FACTORIAL HepG2 Assay for human Peroxisome Proliferator-activated Response Element (PPRE) (AID 2282958). The following applies: HepG2 PPRE cis-element reporter, Attagene transcription factor profiling; actives raise or lower the signal. Summed up:
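Measured endpoint: PPRE-controlled reporter mRNA, detected by RT-PCR and capillary electrophoresis fluorescence, from transiently transfected HepG2 cells 24 h after dosing. Curves fitted in both directions using DMSO baseline.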

Inconclusive results are not listed. Active and inactive are the calls of the source. Rule for the calls, unless noted: active = hit-call score of the fitted dose curve at least 0.9, where 1 is the maximum; inactive = score below 0.9.

Sequence of human Phosphodiesterase 10 (PDE10), PDE10A (gene 10846) (Q9Y233 whole entry, looked up): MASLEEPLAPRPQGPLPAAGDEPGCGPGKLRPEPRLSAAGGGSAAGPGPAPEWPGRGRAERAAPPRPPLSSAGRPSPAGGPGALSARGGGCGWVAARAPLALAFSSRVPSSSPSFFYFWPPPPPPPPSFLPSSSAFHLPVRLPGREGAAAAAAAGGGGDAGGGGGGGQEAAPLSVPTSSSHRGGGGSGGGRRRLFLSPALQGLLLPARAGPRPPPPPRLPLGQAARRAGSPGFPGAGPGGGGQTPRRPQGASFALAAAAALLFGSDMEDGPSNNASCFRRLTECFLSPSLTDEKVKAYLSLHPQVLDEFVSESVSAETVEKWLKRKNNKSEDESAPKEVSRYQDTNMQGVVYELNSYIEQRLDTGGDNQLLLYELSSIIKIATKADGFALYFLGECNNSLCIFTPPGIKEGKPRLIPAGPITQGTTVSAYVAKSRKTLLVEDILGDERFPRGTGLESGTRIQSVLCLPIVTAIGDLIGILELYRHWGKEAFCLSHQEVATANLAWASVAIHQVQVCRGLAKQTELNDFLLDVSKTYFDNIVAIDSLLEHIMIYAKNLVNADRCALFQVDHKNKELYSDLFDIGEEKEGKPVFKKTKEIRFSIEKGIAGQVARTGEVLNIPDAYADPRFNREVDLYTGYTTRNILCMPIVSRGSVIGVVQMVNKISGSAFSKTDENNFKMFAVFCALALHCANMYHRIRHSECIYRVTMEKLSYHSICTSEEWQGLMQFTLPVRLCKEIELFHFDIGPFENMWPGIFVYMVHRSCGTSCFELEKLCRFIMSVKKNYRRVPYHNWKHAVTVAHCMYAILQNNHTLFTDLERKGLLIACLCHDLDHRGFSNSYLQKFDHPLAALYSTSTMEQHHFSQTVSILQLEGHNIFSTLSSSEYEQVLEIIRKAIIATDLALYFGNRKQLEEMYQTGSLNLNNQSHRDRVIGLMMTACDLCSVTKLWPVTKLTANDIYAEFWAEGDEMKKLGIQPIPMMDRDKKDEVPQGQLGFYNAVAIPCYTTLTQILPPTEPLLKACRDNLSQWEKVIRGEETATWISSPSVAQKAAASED
Sequence of Retinoic acid receptor alpha (Homo sapiens) (P10276 whole entry, looked up, the tested form may be a part): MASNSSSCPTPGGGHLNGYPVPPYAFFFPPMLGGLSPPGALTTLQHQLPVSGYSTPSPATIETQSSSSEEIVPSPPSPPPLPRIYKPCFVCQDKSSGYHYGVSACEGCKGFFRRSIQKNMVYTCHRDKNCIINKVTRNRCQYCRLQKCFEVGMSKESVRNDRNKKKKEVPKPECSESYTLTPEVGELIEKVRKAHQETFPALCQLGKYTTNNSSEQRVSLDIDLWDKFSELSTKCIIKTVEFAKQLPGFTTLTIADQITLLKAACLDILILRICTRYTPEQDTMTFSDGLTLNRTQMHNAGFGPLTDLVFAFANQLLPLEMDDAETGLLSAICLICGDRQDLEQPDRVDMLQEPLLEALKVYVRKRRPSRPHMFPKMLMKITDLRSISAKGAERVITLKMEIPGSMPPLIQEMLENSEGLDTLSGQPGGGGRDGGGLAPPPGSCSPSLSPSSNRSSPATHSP

The term AC50 denotes the concentration at which the activity in the assay is half-maximal. Regarding `COc1ccccc1OCC(O)CO` (stereo unspecified), the AC50 in [1] was 25 µM (active).

Regarding `CN(C)c1ccc(C(c2ccccc2)c2ccc(N(C)C)cc2)cc1`, the outcome in [2] is “inactive”; in [3] it was “inactive”; in [7] it was “inactive”; in [8], “inactive”; in experiment [9], “inactive”; in the experiment with Decorin, DCN (gene 1634), “inactive”. The outcome in experiment [10] and in [11] was inactive. Moreover, the AC50 in experiment [4] is 29 µM (active); in [5], 32.7 µM (active); in [6], 34.3 µM (active); in experiment [12], 22.3 µM (active).

Consider `C1=CCC=C1`, for which, in [13], the call was inactive.

Consider `CCCCOC(=O)COc1ccc(Cl)cc1Cl`, for which, in experiment [13], the call was inactive. The AC50 in the experiment with SERPINA7 (gene 6906) was 9.59 µM (active).

Take `CC1=NN(c2cc(Cl)c(S(=O)(=O)O)cc2Cl)C(=O)C1N=Nc1ccc(S(=O)(=O)O)cc1` (stereo unspecified): the AC50 is 39.4 µM (active) with SERPINA7 (gene 6906) and 18.8 µM (active) in the experiment on TTR (gene 7276).

Consider `CCOC(=O)CC(=O)OCC`, for which the result in experiment [14] was inactive.

Take `COC(=O)c1ccccc1`: the compound was called inactive in experiment [1].

Take `Cc1cccnc1`: the result in experiment [2], in [3], in experiment [4], in [5], in [6] and in [7] was inactive. The outcome was “inactive” in [8]; “inactive” in experiment [9]; “inactive” in the experiment with Decorin, DCN (gene 1634); “inactive” in experiment [10]; “inactive” in experiment [11]; “inactive” in [12].

Regarding `Cc1cc(-n2nc3ccc(Cl)cc3n2)c(O)c(C(C)(C)C)c1`, the outcome in experiment [2], in experiment [3], in experiment [4], in experiment [5], in experiment [6] and in experiment [7] was inactive. Further, the outcome in [8] was “inactive”; in experiment [9], “inactive”; in the experiment with Decorin, DCN (gene 1634), “inactive”; in [10], “inactive”; in experiment [11], “inactive”; in experiment [12], “inactive”.

Turning to `CCCCCCCCCCC1CO1` (stereo unspecified), the compound was classed as inactive in experiment [15], in experiment [4], in experiment [6] and in experiment [9]. In addition, the AC50 is 31.8 µM (active) in experiment [2]; 31.2 µM (active) in experiment [3]; 33.5 µM (active) in [5]; 31.1 µM (active) in experiment [7]; 29 µM (active) in [8]; 24.7 µM (active) in the experiment with Decorin, DCN (gene 1634). For the same compound, the AC50 in experiment [10] is 35.2 µM (active); in [11], 32.3 µM (active).
